In PubChem BioAssay AID504321 (NMMLSC, 2011):
Active and inactive are the calls of the source.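 How the source made its calls: active means GFP response vs DMSO above 150% with enough events counted; inconclusive means fewer than 70 events counted for a yeast strain; inactive means the rest.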

Experiment: yeast MEP2-GFP fusion level changes, TOR pathway – flow cytometry, third cherry pick, S. cerevisiae, confirmation (AID 504321);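 further: median per-cell GFP fluorescence by flow cytometry across all yeast cells; ratio of sample to DMSO median GFP so 100% equals the DMSO level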
Conditions: S. cerevisiae MEP2-GFP strain, 3 h, at 10 µM, hits give high values

**Q.** For `CN(C)C(=O)Oc1ccc(Cl)c2cccnc12`, which GFP response vs DMSO is on record?
**A.** The GFP response vs DMSO was 110% (inactive).

**Q.** With `Cc1ccc2c(c1N)C(=O)c1ccccc1C2=O` as the molecule, how does the GFP response vs DMSO read?
**A.** The GFP response vs DMSO was 103% (inactive).

**Q.** For `CN(C)C(=O)Oc1ccnc2cc(Cl)ccc12`, which GFP response vs DMSO is on record?
**A.** Its GFP response vs DMSO is 108% (inactive).

**Q.** Which GFP response vs DMSO does the source give for `CCN1CCN(c2ncnc3ccc(Br)cc23)CC1` here?
**A.** Its GFP response vs DMSO is 112% (inactive).

**Q.** With `C/C(O)=C(\C#N)C(=O)Nc1cc(Br)ccc1Br` as the molecule, how does the GFP response vs DMSO read?
**A.** Its GFP response vs DMSO is 112% (inactive).

**Q.** For `CN1CCN(c2ncnc3ccc(Br)cc23)CC1`, which GFP response vs DMSO is on record?
**A.** Its GFP response vs DMSO is 101% (inactive).
